Measured values: PubChem BioAssay (NCATS)
Inconclusive results are not listed. Values without a mark were called inactive. The source made the active and inactive calls. Calls follow the shape of the dose curve; as a rule, active = well fitted curve in the direction sought with a large enough effect; inconclusive = small, poorly fitted or top-dose-only effect, or another doubt; inactive = no such curve, though single readings can be large; an effect the other way counts as inactive or inconclusive.

system: not listed separately; test: Primary qHTS for inhibitors of La Crosse Virus (LACV) - induced cell death in SH-SY5Y cells (AID 1508616); conditions: SH-SY5Y LACV cytopathicity rescue, ATP luminescence, 6 d; series mostly up to 4.29 µM; activity change: at the top concentration;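 also: 0% = infected DMSO wells and 100% = uninfected DMSO wells; higher means more rescue of cells from virus-induced death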
Procedure, shortened: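 Screening measures cell viability in LACV-infected SH-SY5Y cultures. Compound was added before virus (0.01 MOI), and ATP was detected by luminescence 6 days later.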
Also: top concentration of the series differs between compounds.

Row | SMILES | activity change
1 | O=C(O)COc1nn(Cc2ccccc2)c2ccccc12 | -0.247%
2 | NCC(=O)CCC(=O)O | -5.88%
3 | CC1=C(C/C=C(\C)CCC[C@H](C)CCC[C@H](C)CCCC(C)C)C(=O)c2ccccc2C1=O | 28.3%
4 | Oc1cn2c(n1)Nc1ccc(Cl)c(Cl)c1C2 | -7.43% [at 1.78 µM]
5 | CC(O)CN(CCN(CC(C)O)CC(C)O)CC(C)O (centres undefined) | 13.4%
6 | COc1ccc2cc1Oc1cc3c(cc1OC)CC[N+](C)(C)[C@H]3Cc1ccc(cc1)Oc1c(OC)c(OC)cc3c1[C@@H](C2)[N+](C)(C)CC3 | 8.77%
7 | CC(=O)Oc1c(C)c(C)c2c(c1C)CC[C@@](C)(CCC[C@H](C)CCC[C@H](C)CCCC(C)C)O2 | 6.94%
8 | N[C@@H](CSSC[C@H](N)C(=O)O)C(=O)O | -4.86% [at 0.0343 µM]
9 | N[C@H](C(=O)O)c1ccc(O)cc1 | 26.5% [at 1.78 µM]
10 | O=S(=O)(O)NC1CCCCC1 | 13.8%
11 | Cc1cccc(C)c1NC(=O)CN(CC(=O)O)CC(=O)O | -4.78%
12 | CCC(=O)Nc1ccc(O)cc1 | -0.69%
13 | CC1CC(OC(=O)C(O)c2ccccc2)CC(C)(C)N1C (centres undefined) | 8.45%
14 | CC(C)(C)C(=O)NCCCC(=O)O | 20.3%
15 | CC1(C)CO[C@@H](CC(=O)O)CN1 | 10.8%

target: Calcium and integrin-binding protein 1 (Homo sapiens) (UniProt Q99828); test: Primary qHTS for Identification of Calcium Integrin Binding Protein 1 (CIB1) Competitor (AID 1508620); conditions: CIB1-GST / FITC-alphaIIb peptide fluorescence polarization; series mostly up to 114 µM; activity change, negative = inhibition: at the top concentration;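 also: GST tagged CIB1 binding a fluorescein labelled alphaIIb integrin peptide tracer; % is scaled to controls: 0 for no effect and ±100 for the full control effect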
Procedure, shortened: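 CIB1-GST (1 uM final) and compound incubated 15 min at room temperature before adding FITC-alphaIIb peptide tracer (100 nM final). Competition for binding read by fluorescence polarization (ex 480, em 540) after another 15 min at room temperature.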

Calcium and integrin-binding protein 1 (Homo sapiens), sequence (Q99828 whole entry, looked up): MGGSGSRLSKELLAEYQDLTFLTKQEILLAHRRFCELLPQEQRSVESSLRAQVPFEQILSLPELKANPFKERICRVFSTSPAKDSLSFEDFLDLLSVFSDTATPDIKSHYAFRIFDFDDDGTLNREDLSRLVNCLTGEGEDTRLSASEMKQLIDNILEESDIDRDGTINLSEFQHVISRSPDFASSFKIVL

Row | SMILES | activity change, negative = inhibition | outcome
16 | CCCOC(=O)c1ccccc1 | 0.563% | –
17 | CN(C)CCCO[C@@H]1[C@H]2OC(C)(C)O[C@H]2O[C@@H]1C(O)CO (some centres undefined) | 8.9% | –
18 | COc1ccccc1O | 3.78% [at 228 µM] | –
19 | CC12CCC(CC1)C(C)(C)O2 | 1.29% | –
20 | O=C(O)CC(O)C(=O)O (centres undefined) | -0.0765% | –
21 | CC1(C)OC(=O)NC1=O | 1.91% | –
22 | CC[C@@]1(c2ccccc2)NC(=O)N(C)C1=O | -2.31% | –
23 | O=Cc1ccccc1C=O | 9.19% | –
24 | CC1(C)S[C@@H]2[C@H](NC(=O)Cc3ccccc3)C(=O)N2[C@H]1C(=O)O (tested in a mixture with another compound) | 2.27% | –
25 | Oc1ccc(C(O)CNCCCCCCNCC(O)c2ccc(O)c(O)c2)cc1O (centres undefined) | -4.73% | –
26 | CC/C=C(\C(=O)N[C@@H]1C(=O)N2C(C(=O)OCOC(=O)C(C)(C)C)=C(COC(N)=O)CS[C@H]12)c1csc(N)n1 | – | inactive
27 | N[C@@H](CSCCCO)C(=O)O | 3.15% [at 57.7 µM] | –
28 | CCOC(=O)[C@H](CCc1ccccc1)N[C@@H](C)C(=O)N1C(=O)N(C)C[C@H]1C(=O)O | – | inactive
29 | CCCCN(CCCC)CCCOC(=O)c1ccc(N)cc1 | 11.4% | –
30 | CCOc1ccc2ccccc2c1C(=O)N[C@@H]1C(=O)N2[C@@H]1SC(C)(C)[C@@H]2C(=O)O | – | inactive
31 | CN1CCOC(c2ccccc2)c2ccccc2C1 (centres undefined) | – | inactive
32 | C[C@@H]1CCN(C(=O)[C@H](CCCN=C(N)N)NS(=O)(=O)c2cccc3c2NC[C@H](C)C3)[C@@H](C(=O)O)C1 | -2.29% | –

Row | SMILES | activity change, negative = inhibition | outcome
33 | COc1cc(C(=O)N2CCOCC2)cc(OC)c1OC | -0.186% | –
34 | O=C1OC(OC(=O)c2cccnc2Nc2cccc(C(F)(F)F)c2)c2ccccc21 (centres undefined) | 2.15% | –
35 | O=C(O)COc1nn(Cc2ccccc2)c2ccccc12 | -2.2% | –
36 | NCC(=O)CCC(=O)O | 2.01% | –
37 | CC1=C(C/C=C(\C)CCC[C@H](C)CCC[C@H](C)CCCC(C)C)C(=O)c2ccccc2C1=O | 2.85% | –
38 | Oc1cn2c(n1)Nc1ccc(Cl)c(Cl)c1C2 | 2.41% [at 57.7 µM] | –
39 | CC(O)CN(CCN(CC(C)O)CC(C)O)CC(C)O (centres undefined) | -1.27% | –
40 | COc1ccc2cc1Oc1cc3c(cc1OC)CC[N+](C)(C)[C@H]3Cc1ccc(cc1)Oc1c(OC)c(OC)cc3c1[C@@H](C2)[N+](C)(C)CC3 | 6.82% | –
41 | CC(=O)Oc1c(C)c(C)c2c(c1C)CC[C@@](C)(CCC[C@H](C)CCC[C@H](C)CCCC(C)C)O2 | 0.445% | –
42 | N[C@@H](CSSC[C@H](N)C(=O)O)C(=O)O | 1.18% [at 1.07 µM] | –
43 | N[C@H](C(=O)O)c1ccc(O)cc1 | 2.02% [at 57.7 µM] | –
44 | O=S(=O)(O)NC1CCCCC1 | 3.88% | –
45 | Cc1cccc(C)c1NC(=O)CN(CC(=O)O)CC(=O)O | 5.18% | –
46 | CCC(=O)Nc1ccc(O)cc1 | 5.17% | –
47 | CC1CC(OC(=O)C(O)c2ccccc2)CC(C)(C)N1C (centres undefined) | -0.787% | –
48 | CC(C)(C)C(=O)NCCCC(=O)O | -1.87% | –
49 | CC1(C)CO[C@@H](CC(=O)O)CN1 | 1.43% | –
